Results reported in PubChem BioAssay (NCATS).
Results filed as inconclusive are left out. The source made the active and inactive calls. The call rests on the fitted dose curve; in most records, active means well fitted curve in the direction sought with a large enough effect; inconclusive means small, poorly fitted or top-dose-only effect, or another doubt; inactive means no such curve, though single readings can be large; an effect the other way counts as inactive or inconclusive.

What was measured:
[1] = target: Glutathione peroxidase 1 (Homo sapiens) (UniProt P07203); test: Primary qHTS Assay for Inhibitors of Recombinant Selenoprotein Glutathione Peroxidase 1 (GPX1) (AID 1845191); further: nearly all actives have a fitted effect of over 65% in size; on activity, negative = inhibition: on the % scale 0 is the no-effect control and ±100 the full control effect
Summary of the method: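 GR-coupled readout: NADPH consumption tracked by fluorescence, ex 340/em 450 nm, at t=0 and after 15 min at RT. Final mix 10 nM GPX1, 1 mM GSH, 0.5 mM CHP, 0.5 mM NADPH, 100 nM GR, 0.01% BSA, following 30 min enzyme–compound preincubation.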

[2] = target: Phospholipid hydroperoxide glutathione peroxidase GPX4 (Homo sapiens) (UniProt P36969); test: Primary qHTS Assay for Inhibitors of Recombinant Selenoprotein Glutathione Peroxidase 4 (GPX4) (AID 1845192); further: nearly all actives have a fitted effect of over 65% in size; on activity change, negative = inhibition: series mostly up to about 50 µM; on the % scale 0 is the no-effect control and ±100 the full control effect
Summary of the method: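 Steps: GPX4 plus compound, 30 min RT; add GR/GSH/NADPH master mix; start with cumene hydroperoxide; read 340/450 nm fluorescence at 0 and 15 min. Finals were 200 nM GPX4, 1 mM GSH, 0.5 mM CHP, 0.5 mM NADPH, 100 nM GR.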

[3] = target: Luciferin 4-monooxygenase (Photinus pyralis) (UniProt P08659); test: Primary firefly luciferase (FLuc) qHTS assay for identification of artifact compounds. (AID 1845220); further: nearly all actives have a fitted effect of over 60% in size;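 on activity change, negative = inhibition: series mostly up to about 54 µM; plate controls were DMSO vehicle for no effect and no enzyme for full effect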
Summary of the method: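 D-luciferin and ATP (10 uM each, final) in Tris acetate buffer pH 7.6 were incubated with compounds for 15 min at room temperature. The reaction was started with 10 nM Photinus pyralis luciferase and luminescence read after 5 min. Percent inhibition was fitted to a 4-parameter Hill equation.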

[4] = Primary fluorescence-based thiol-reactive (MSTI) qHTS assay for identification of artifact compounds. (AID 1845221);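 further: series mostly up to about 54 µM; thiol-reactive compounds lower the probe fluorescence signal; nearly all actives have a fitted effect of over 65% in size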
Summary of the method: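 qHTS titration of compound; 4 uM MSTI, PBS pH 7.4, 2% DMSO; 1 h RT, dark; fluorescence 525/598 nm; normalized to Acetyl-MSTI and MSTI; 4-parameter Hill fit.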

[5] = system: Nanoluciferase (engineered Oplophorus gracilirostris luciferase); test: Primary Nanoluciferase (NLuc) qHTS assay for identification of artifact compounds. (AID 1845222);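 further: series mostly up to about 54 µM; 0% = DMSO and -100% = no enzyme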
Summary of the method: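 Diluted conditioned medium from NLuc-expressing S16 cells treated with compounds for 15 min at room temperature, then Nano-Glo substrate added; luminescence read after 5 min. Percent inhibition versus no-enzyme and DMSO controls fitted to 4-parameter Hill equation.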

[6] = Primary redox qHTS assay for identification of artifact compounds. (AID 1845223);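 further: 0% = DMSO and 100% = reference compound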
Summary of the method: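 Redox-cycling detection via DTT (250 uM final) oxidation coupled to Amplex Red (25 uM)/HRP (250 mU/mL) in HBSS. 15 min preincubation plus 30 min after DTT, room temperature. Ex/Em 525/598 nm; 4-parameter Hill fit against DMSO and 10 uM DA3003.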

Glutathione peroxidase 1 (Homo sapiens), sequence (P07203 whole entry, looked up): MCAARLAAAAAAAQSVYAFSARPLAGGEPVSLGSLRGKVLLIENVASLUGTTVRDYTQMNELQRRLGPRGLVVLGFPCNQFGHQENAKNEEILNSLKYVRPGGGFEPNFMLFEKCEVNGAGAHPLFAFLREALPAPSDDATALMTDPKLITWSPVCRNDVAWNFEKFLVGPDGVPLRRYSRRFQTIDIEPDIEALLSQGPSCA
Phospholipid hydroperoxide glutathione peroxidase GPX4 (Homo sapiens), sequence (P36969 whole entry, looked up): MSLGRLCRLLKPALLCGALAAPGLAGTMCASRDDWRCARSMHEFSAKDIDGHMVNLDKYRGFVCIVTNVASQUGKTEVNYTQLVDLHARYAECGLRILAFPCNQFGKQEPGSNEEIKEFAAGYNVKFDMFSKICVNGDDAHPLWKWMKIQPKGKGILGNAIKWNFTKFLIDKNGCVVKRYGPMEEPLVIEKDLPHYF

C/C=C/C=C/C=C/C(=O)O[C@@H]1C=C2COC(=O)[C@]2(O)[C@@]2(C)CCCC(C)(C)[C@H]12
inactive: Potency [1] | Potency [2] | Potency [3] | Potency [4] | Potency [5] | Potency [6]

O=C(Nc1ccccc1)c1ccc(Nc2nnc(-c3ccc(O)cc3)c3ccccc23)cc1
inactive: Potency [1] | Potency [2] | Potency [3] | Potency [4] | Potency [5] | Potency [6]

COC(=O)C1=CO[C@@H](O[C@@H]2O[C@H](CO)[C@@H](O)[C@H](O)[C@H]2O)[C@H]2[C@@H]1C=C[C@]21C=C([C@H](C)OC(=O)/C=C/c2ccc(O)cc2)C(=O)O1
inactive: Potency [1] | Potency [2] | Potency [3] | Potency [4] | Potency [5] | Potency [6]

Cn1ncc2cc(-c3cnc(N)c(Cl)c3N3CCC4(CCNC4=O)CC3)ccc21
inactive: Potency [1] | Potency [2] | Potency [3] | Potency [4] | Potency [5] | Potency [6]

CC1=CC2/C=C(\C)CCC(O)C(=O)C(O)CC(=O)C23C(=O)NC(CC(C)C)C3C1C (stereo not drawn)
inactive: Potency [1] | Potency [2] | Potency [3] | Potency [4] | Potency [5] | Potency [6]

C[C@H]1CC[C@@]2(OC1)O[C@H]1CC3[C@@H]4CC[C@@H]5C[C@@H](O[C@@H]6O[C@H](CO)[C@@H](O[C@@H]7O[C@H](CO[C@@H]8OC[C@@H](O)[C@H](O)[C@H]8O)[C@@H](O[C@@H]8O[C@H](CO)[C@H](O)[C@H](O)[C@H]8O)[C@H](O)[C@H]7O)[C@H](O)[C@H]6O)CC[C@]5(C)C4CC[C@]3(C)[C@H]1[C@@H]2C (stereo partly drawn)
inactive: Potency [1] | Potency [2] | activity change, negative = inhibition [3] 2.09% [at 11.6 µM] | activity change, negative = thiol reactive [4] 133% [at 11.5 µM] | activity, negative = inhibition [5] 2.05% [at 11.6 µM] | redox activity (% of DA3003) [6] 17.1% [at 11.5 µM]

O=C(NCCCN1CCOCC1)c1cnn2c(-c3ccccc3)cc(-c3ccccc3)nc12
inactive: Potency [1] | Potency [2] | Potency [3] | Potency [4] | Potency [5] | Potency [6]

CCN1CCC[C@@H]1CNC(=O)c1ccc2c(c1)NC(=O)c1cccc(C)c1S2
inactive: Potency [1] | Potency [2] | Potency [3] | Potency [4] | Potency [5] | Potency [6]

C/C=C(\C)C(=O)OC1C=C(C)CC(OC(=O)c2ccc(O)cc2)C2C1(C)CCC2(O)C(C)C (stereo not drawn)
inactive: Potency [1] | Potency [2] | Potency [3] | Potency [4] | Potency [5] | Potency [6]

COc1ccc(C[C@H]2COC(=O)[C@@H]2Cc2ccc(O[C@@H]3O[C@H](CO)[C@@H](O)[C@H](O)[C@H]3O)c(OC)c2)cc1OC
inactive: Potency [1] | Potency [2] | Potency [3] | Potency [4] | Potency [5] | Potency [6]

CN(C)CCOc1cc(NS(=O)(=O)c2c(Cl)cc(C(F)(F)F)cc2Cl)ccc1Cl
inactive: Potency [1] | Potency [2] | Potency [3] | Potency [4] | Potency [5] | Potency [6]

O=C(O)c1ccc(S(=O)(=O)N(Cc2ccc(OC(F)(F)F)cc2)c2ncc(C(F)(F)F)cc2Cl)cc1
inactive: Potency [1] | Potency [2] | Potency [3] | Potency [4] | Potency [5] | Potency [6]

N#Cc1cccc(C(=O)Nc2cc(-c3ccccc3)nn2-c2ccccc2)c1
inactive: Potency [1] | Potency [2] | Potency [3] | Potency [4] | Potency [5] | Potency [6]

CC(C)(O)C1CC(=O)C2(C)C(CCC3(C)C(c4ccoc4)OC(=O)C4OC432)C12CCC(=O)OC2 (stereo not drawn)
inactive: Potency [1] | Potency [2] | Potency [3] | Potency [4] | Potency [5] | Potency [6]

C=C1CC[C@@H]2[C@](C)(CO)[C@H](O)CC[C@@]2(C)[C@@H]1/C=C/C1=CCOC1=O
inactive: Potency [1] | Potency [2] | Potency [3] | Potency [4] | Potency [5] | Potency [6]

Nc1cccc(CNC(=O)c2ccc(Oc3ccc(OCc4cccc(F)c4)cc3)nc2)c1
inactive: Potency [1] | Potency [2] | Potency [3] | Potency [4] | Potency [5] | Potency [6]

COC1C(O)C(OC2CCC3(C)C(CCC45CCC6C7(COC(=O)C7)OC4(O)C6(C)CCC35)C2)OC(C)C1OC1OC(CO)C(OC2OC(CO)C(O)C(O)C2O)C(O)C1O (stereo not drawn)
inactive: Potency [1] | Potency [2] | activity change, negative = inhibition [3] 0.42% [at 11.6 µM] | activity change, negative = thiol reactive [4] 19.5% [at 11.5 µM] | activity, negative = inhibition [5] 4.19% [at 11.6 µM] | redox activity (% of DA3003) [6] 3.19% [at 11.5 µM]

C=C[C@]1(C)C[C@H](O)[C@H]2C(=C)C(=O)O[C@@H]2[C@H]1C(=C)CO
inactive: Potency [1] | Potency [2] | Potency [3] | Potency [4] | Potency [5] | Potency [6]

Clc1ccc(Nc2nc3ccccc3c3nc(C4CCCCC4)[nH]c23)cc1Cl
inactive: Potency [1] | Potency [2] | Potency [3] | Potency [4] | Potency [5] | Potency [6]

C=CCc1ccc(OC(C)Cc2ccc(OC)c(OC)c2)c(OC)c1 (stereo not drawn)
inactive: Potency [1] | Potency [2] | Potency [3] | Potency [4] | Potency [5] | Potency [6]

CC(C)CCCCC(=O)N[C@@H](CO)C(=O)N[C@@H](CC(C)C)C(=O)[C@@]1(CO)CO1
inactive: Potency [1] | Potency [2] | Potency [3] | Potency [4] | Potency [5] | Potency [6]

CC(C)NC(=O)N1CC[C@H](N=C2Nc3cc(F)ccc3N(CC(F)F)c3ccc(Cl)cc32)C1
inactive: Potency [1] | Potency [2] | activity change, negative = inhibition [3] 1.25% [at 11.6 µM] | activity change, negative = thiol reactive [4] 70.3% [at 11.5 µM] | activity, negative = inhibition [5] 1.94% [at 11.6 µM] | redox activity (% of DA3003) [6] 12.5% [at 11.5 µM]

CCOc1nc(NC(=O)Cc2cc(OC)ccc2OC)cc(N)c1C#N
inactive: Potency [1] | Potency [2] | Potency [3] | Potency [4] | Potency [5] | Potency [6]
